Measured values taken from PubChem BioAssay (NCI).
The panel holds about 79,000 compounds, 15% with a hit somewhere; the sample as a whole holds those more often. A number with no mark means an inactive call. Active and inactive are the calls of the source. Rule as the data show it: active = growth inhibition above about 70%; inactive = the rest.

Assays:
[1] = NCI Yeast Anticancer Drug Screen. Data for the rad52 strain (AID 147);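 also: 0% = growth of vehicle-treated control cultures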; settings: S. cerevisiae rad52 mutant growth inhibition, hits give high values
How it was run: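 Yeast strain carrying a DNA damage repair alteration was exposed to test compounds. Growth inhibition was measured relative to vehicle-treated controls.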

[2] = NCI Yeast Anticancer Drug Screen. Data for the wt1 strain (AID 149);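 also: 0% = growth of vehicle-treated wt1 cultures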; settings: S. cerevisiae wt1 strain (SPY 50644) growth inhibition, hits give high values
How it was run: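 wt1 strain grown with compound or vehicle; inhibition taken from the growth difference.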

[3] = NCI Yeast Anticancer Drug Screen. Data for the rad50EPP+ strain (AID 151);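 also: 0% = growth of vehicle-treated control cultures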; settings: S. cerevisiae rad50 mutant strain, hits give high values
How it was run: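 Yeast strain carrying rad50 alteration (rad50EPP+) exposed to compounds; growth inhibition measured relative to vehicle-treated controls.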

[4] = NCI Yeast Anticancer Drug Screen. Data for the mgt1 strain (AID 153); settings: S. cerevisiae mgt1 mutant growth inhibition, hits give high values
How it was run: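 Yeast mgt1 strain (DNA repair/cell-cycle alteration panel) exposed to compounds; growth inhibition measured relative to vehicle-treated controls.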

[5] = NCI Yeast Anticancer Drug Screen. Data for the rad50 strain (AID 155);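 also: 0% = growth of vehicle-only cultures of the same strain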; settings: S. cerevisiae rad50 strain growth inhibition, hits give high values
How it was run: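 DNA repair mutant yeast, compound exposure, growth read-out; inhibition is taken relative to vehicle.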

[6] = NCI Yeast Anticancer Drug Screen. Data for the mec2-1 strain (AID 157); settings: S. cerevisiae mec2-1 strain, hits give high values
How it was run: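 mec2-1 yeast strain, carrying an alteration in DNA damage repair or cell cycle control, was exposed to compounds; growth inhibition was measured relative to vehicle-treated controls.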

[7] = NCI Yeast Anticancer Drug Screen. Data for the rad14 strain (AID 159);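 also: 0% = growth of vehicle-treated control cultures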; settings: S. cerevisiae rad14 strain growth inhibition, hits give high values
How it was run: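 DNA repair-defective yeast, compound-exposed; % growth inhibition derived by comparison with vehicle-treated controls.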

[8] = NCI Yeast Anticancer Drug Screen. Data for the sgs1 mgt1 strain (AID 161);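 also: 0% = growth of cultures given vehicle only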; settings: S. cerevisiae sgs1 mgt1 strain, hits give high values
How it was run: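 Percent growth inhibition was derived by comparing compound-exposed mutant yeast with vehicle-exposed cultures. The strain carries alterations in DNA damage repair.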

[9] = NCI Yeast Anticancer Drug Screen. Data for the CLN2oe strain (AID 163);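 also: 0% = growth of vehicle-only control cultures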; settings: S. cerevisiae CLN2oe strain, hits give high values
How it was run: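 Yeast cells carrying a defined cell-cycle control alteration were exposed to test compounds. Growth inhibition was scored against vehicle-treated control cultures.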

[10] = NCI Yeast Anticancer Drug Screen. Data for the bub3 strain (AID 167); settings: S. cerevisiae bub3 mutant strain, hits give high values
How it was run: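 In this screen, a yeast mutant lacking normal mitotic checkpoint function is challenged with compound. Relative growth versus vehicle gives the inhibition value.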

[11] = NCI Yeast Anticancer Drug Screen. Data for the wt2 strain (AID 169);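 also: 0% = growth of vehicle-treated yeast cultures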; settings: S. cerevisiae wt2 strain growth inhibition, hits give high values
How it was run: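 Yeast cells were exposed to test compounds, and growth inhibition was measured relative to vehicle-treated controls.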

[12] = NCI Yeast Anticancer Drug Screen. Data for the mlh1 strain (AID 171);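 also: 0% = growth of vehicle-treated control cultures of the same strain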; settings: S. cerevisiae mlh1 strain growth inhibition, hits give high values
How it was run: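 Yeast carrying a defined genetic alteration in DNA damage repair or cell cycle control were exposed to test compounds. Growth inhibition was measured relative to vehicle-treated controls.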

[13] = NCI Yeast Anticancer Drug Screen. Data for the sgs1 strain (AID 173);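 also: 0% = growth of vehicle-only control cultures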; settings: S. cerevisiae sgs1 mutant, hits give high values
How it was run: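 Yeast mutant strains carrying defined defects in DNA damage repair or cell cycle control were exposed to test compounds. Growth inhibition was scored against vehicle-treated controls.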

[14] = NCI Yeast Anticancer Drug Screen. Data for the mlh1 rad18 strain (AID 175); settings: S. cerevisiae mlh1 rad18 strain growth inhibition, hits give high values
How it was run: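 Growth inhibition of the yeast strain was measured after compound exposure and expressed relative to vehicle-treated controls. The strain carries defined defects in DNA damage repair.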

[15] = NCI Yeast Anticancer Drug Screen. Data for the rad18 strain (AID 177); settings: S. cerevisiae rad18 mutant growth inhibition, hits give high values
How it was run: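 Yeast carrying a defined DNA damage repair alteration were exposed to compounds. Growth inhibition was expressed relative to vehicle-treated controls.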

[16] = at 5.0 µM (retest, dose inferred, filed as 0.5)
[17] = at 50.0 µM (retest, dose inferred, filed as 5.0)

CCOP(=O)(OCC)/C(C#N)=C/c1ccc(-c2ccc(F)cc2F)o1
growth inhibition ([1]; at 1.2 µM): 2%
growth inhibition ([1]; at 3.7 µM): 4%
growth inhibition ([1]; at 11.0 µM): 4%
growth inhibition ([1]; at 33.0 µM): 4%
growth inhibition ([1]; at 100.0 µM): 4%
growth inhibition ([2]; at 1.2 µM): -2%
growth inhibition ([2]; at 3.7 µM): -2%
growth inhibition ([2]; at 11.0 µM): -2%
growth inhibition ([2]; at 33.0 µM): -4%
growth inhibition ([2]; at 100.0 µM): -1%
growth inhibition ([3]; at 1.2 µM): 0%
growth inhibition ([3]; at 3.7 µM): 1%
growth inhibition ([3]; at 11.0 µM): 3%
growth inhibition ([3]; at 33.0 µM): 0%
growth inhibition ([3]; at 100.0 µM): 5%
growth inhibition ([4]; at 1.2 µM): -5%
growth inhibition ([4]; at 3.7 µM): -4%
growth inhibition ([4]; at 11.0 µM): 0%
growth inhibition ([4]; at 33.0 µM): -10%
growth inhibition ([4]; at 100.0 µM): 0%
growth inhibition ([5]; at 1.2 µM): 2%
growth inhibition ([5]; at 3.7 µM): 2%
growth inhibition [5, 16]: 75% (active)
growth inhibition ([5]; at 11.0 µM): -9%
growth inhibition ([5]; at 33.0 µM): 3%
growth inhibition [5, 17]: 99% (active)
growth inhibition ([5]; at 50.0 µM): 39.8%
growth inhibition ([5]; at 100.0 µM): 5%
growth inhibition ([6]; at 1.2 µM): 2%
growth inhibition ([6]; at 3.7 µM): -4%
growth inhibition [6, 16]: 19%
growth inhibition ([6]; at 11.0 µM): -4%
growth inhibition ([6]; at 33.0 µM): -6%
growth inhibition [6, 17]: 99% (active)
growth inhibition ([6]; at 50.0 µM): 70.8% (active)
growth inhibition ([6]; at 100.0 µM): -1%
growth inhibition ([7]; at 1.2 µM): -1%
growth inhibition ([7]; at 3.7 µM): -1%
growth inhibition ([7]; at 11.0 µM): -2%
growth inhibition ([7]; at 33.0 µM): -3%
growth inhibition ([7]; at 100.0 µM): 1%
growth inhibition [8, 16]: 35%
growth inhibition [8, 17]: 99% (active)
growth inhibition ([8]; at 50.0 µM): 63.1%
growth inhibition ([9]; at 1.2 µM): -1%
growth inhibition ([9]; at 3.7 µM): 1%
growth inhibition ([9]; at 11.0 µM): -6%
growth inhibition ([9]; at 33.0 µM): -7%
growth inhibition ([9]; at 100.0 µM): -1%
growth inhibition ([10]; at 1.2 µM): -7%
growth inhibition ([10]; at 3.7 µM): -1%
growth inhibition [10, 16]: 26%
growth inhibition ([10]; at 11.0 µM): 4%
growth inhibition ([10]; at 33.0 µM): -3%
growth inhibition [10, 17]: 99% (active)
growth inhibition ([10]; at 50.0 µM): 74.8% (active)
growth inhibition ([10]; at 100.0 µM): -2%
growth inhibition ([11]; at 1.2 µM): -2%
growth inhibition ([11]; at 3.7 µM): 0%
growth inhibition ([11]; at 11.0 µM): -1%
growth inhibition ([11]; at 33.0 µM): 1%
growth inhibition ([11]; at 100.0 µM): 1%
growth inhibition ([12]; at 1.2 µM): -1%
growth inhibition ([12]; at 3.7 µM): -7%
growth inhibition ([12]; at 11.0 µM): 3%
growth inhibition ([12]; at 33.0 µM): 0%
growth inhibition ([12]; at 100.0 µM): -1%
growth inhibition ([13]; at 1.2 µM): -2%
growth inhibition ([13]; at 3.7 µM): -4%
growth inhibition ([13]; at 11.0 µM): -3%
growth inhibition ([13]; at 33.0 µM): -4%
growth inhibition ([13]; at 100.0 µM): -1%
growth inhibition [14, 16]: 60%
growth inhibition [14, 17]: 99% (active)
growth inhibition ([14]; at 50.0 µM): 41.4%
growth inhibition ([15]; at 1.2 µM): -3%
growth inhibition ([15]; at 3.7 µM): -2%
growth inhibition ([15]; at 11.0 µM): -2%
growth inhibition ([15]; at 33.0 µM): -19%
growth inhibition ([15]; at 100.0 µM): 2%
